In all, about 310,000 compounds went through this assay and about 11,000 (3.5%) were called active. Where a call stands in place of a potency, no number is given. Inconclusive results (about 8%) are left out. This is one part of a sample in which actives are shown more often than they occur. The call rests on the fitted dose curve; in most records, active means well fitted inhibition curve with a large enough effect; inconclusive means small, poorly fitted or top-dose-only effect, or effect the other way; inactive means flat fitted curve, though single readings scatter.
Assay: VP16 counterscreen qHTS for inhibitors of ROR gamma transcriptional activity; further: nearly all actives have a fitted effect of over 50% in size
Details: Drosophila S2 Gal4-VP16 UAS-luciferase, luminescence, 20 h; series mostly up to 53.6 µM
Description: NIH Molecular Libraries Probe Production Network [MLPCN]
NIH Chemical Genomics Center [NCGC]
Assay Provider: Dan Littman, New York University
The retinoic acid-related orphan receptor (ROR) gamma is a transcription factor that has a central role in the differentiation of Th17 cells, a subset of T helper cells that secrete the inflammatory cytokines IL-17, IL-17F, and IL-22. Th17 cells have been implicated in graft versus host disease, autoimmune disease and asthma. ROR gamma is induced in naive T helper cells in the presence of TGF-beta combined with IL-6, IL-21, or IL-23, and thereafter directs the expression of the Th17 lineage cytokines. To identify nonspecific inhibitors, a Drosophila Schneider cell line was stably transfected with two vectors: a gene expressing a fusion of the Gal4 DNA binding domain and VP16 transactivation domain under the control of the metallothionine promoter and a Photinus luciferase reporter regulated by the Gal4 binding site enhancer, UAS. […] Small molecule inhibitors that inhibit components common to the RORgt and VP16 assays, such as the Gal4 DNA binding domain or the UAS luciferase reporter, will be active in both assays and thus scored as nonspecific.
For screening, 600 cells in 4 uL/well were dispensed into white solid 1536-well plates (Grenier) using a solenoid-based dispenser. Following transfer of 23 nL compound or DMSO vehicle by a pin tool, the plates were incubated 1 hr at ambient temperature, and 1 uL/well copper sulfate (700 uM final concentration) was added. The plates were centrifuged 15 s at 1000 RPM and incubated 20 hr at ambient temperature. After addition of 1.5 uL Photinus luciferase detection reagent, the plates were incubated 10 min at ambient temperature and then read by a ViewLux (Perkin Elmer) to detect luminescence.
Potency means the concentration at half of the fitted maximal effect.

Q: With `CCOC(=O)C1(Cc2cccc(OC)c2)CCCN(C(=O)CCSC)C1` (configuration not stated) as the molecule, how does the Potency read?
A: The Potency was “inactive”.

Q: With `CN(NS(=O)(=O)c1cccs1)c1ncc(C(F)(F)F)cc1Cl` as the molecule, how does the Potency read?
A: Its Potency is 5.01 µM (active).

Q: With `O=C(O)c1ccc(/C=N/NC(=O)c2ccc(Br)cc2)cc1` as the molecule, how does the Potency read?
A: The Potency was “inactive”.

Q: With `Cc1cc(C)c2c(NC(=O)C3CC3)nn(C)c2n1` as the molecule, how does the Potency read?
A: Its Potency is “inactive”.

Q: For `N#Cc1ccccc1NC(=O)c1ccc2c(c1)OCO2`, which Potency is on record?
A: The Potency was “inactive”.

Q: With `Cc1cc(C)nc(-n2nc(C)cc2NC(=O)c2ccc(F)cc2F)n1` as the molecule, how does the Potency read?
A: Its Potency is 3.16 µM (active).

Q: With `COc1ccc(CCC(C)N2CCc3ccccc3C2)cc1` (configuration not stated) as the molecule, how does the Potency read?
A: The Potency was “inactive”.

Q: For `Cc1ccc(Cn2c(NC(=O)c3ccco3)nc3ccccc32)cc1`, which Potency is on record?
A: The Potency was 1.58 µM (active).

Q: With `O=C1CCC(C(=O)N2CCCCO2)CN1Cc1cccc(C(F)(F)F)c1` (configuration not stated) as the molecule, how does the Potency read?
A: The Potency was “inactive”.

Q: With `CCc1nc(NCCO)c(C#N)c2c1CCCC2` as the molecule, how does the Potency read?
A: The Potency was “inactive”.

Q: For `Fc1ccc(/C=N/Nc2nc(-c3cccnc3)nc3ccccc23)cc1`, which Potency is on record?
A: The Potency was “inactive”.

Q: Which Potency does the source give for `Cc1cc(-c2n[nH]c(=S)n2/N=C/c2ccco2)n[nH]1` here?
A: Its Potency is “inactive”.

Q: With `CSc1sc(C(=O)NNC(=O)c2ccc(Cl)cc2)c2c1C=CCC2` as the molecule, how does the Potency read?
A: Its Potency is “inactive”.

Q: For `CC(=O)N1CCCc2cc(S(=O)(=O)N3CCCC(C(=O)NCc4ccc(Cl)cc4)C3)ccc21` (configuration not stated), which Potency is on record?
A: Its Potency is “inactive”.

Q: With `O=c1[nH]c(N2CCN(Cc3ccc4c(c3)OCO4)CC2)nc2c1CCCC2` as the molecule, how does the Potency read?
A: The Potency was “inactive”.

Q: Which Potency does the source give for `NS(=O)(=O)c1ccc(N=Nc2c(O)[nH]c3ccc(Br)cc23)cc1` here?
A: The Potency was “inactive”.

Q: For `Cc1c(C)c2c(OCC(=O)NCCCO)cc3c(c2oc1=O)CCC(C)(C)O3`, which Potency is on record?
A: Its Potency is “inactive”.

Q: With `Cc1nc2ccccc2c(=O)n1Cc1ccc([N+](=O)[O-])cc1` as the molecule, how does the Potency read?
A: Its Potency is “inactive”.

Q: Which Potency does the source give for `C[C@H](NC(=O)[C@@H]1Cc2ccccc2CN1C(=O)OC(C)(C)C)C(=O)NC1CCCC1` here?
A: The Potency was “inactive”.

Q: With `CC(C)Cc1nnc(NC(=O)CN2C(=O)NC3(CCCCC3)C2=O)s1` as the molecule, how does the Potency read?
A: Its Potency is “inactive”.

Q: Which Potency does the source give for `CC(C)(C)c1cc(C(=O)N/N=C/c2ccc([N+](=O)[O-])s2)n[nH]1` here?
A: The Potency was 12.6 µM (active).

Q: With `O=C1N/C(=N\N=C\c2ccco2)SC1Cc1ccc(F)cc1` (configuration not stated) as the molecule, how does the Potency read?
A: The Potency was 4.47 µM (active).

Q: Which Potency does the source give for `O=C(NCCNc1ccc([N+](=O)[O-])cc1Cl)c1ccccc1F` here?
A: Its Potency is “inactive”.

Q: With `CCc1ccc(-c2nc(SCC(=O)NC3CCCC3)n[nH]2)cc1` as the molecule, how does the Potency read?
A: The Potency was 14.1 µM (active).

Q: With `Cc1cc(Cl)ccc1C(=O)C1CCCN(C(=O)c2nonc2C)C1` (configuration not stated) as the molecule, how does the Potency read?
A: The Potency was “inactive”.

Q: Which Potency does the source give for `C=CCNC(=S)NNC(=O)COc1c(Cl)cc(Cl)cc1Cl` here?
A: Its Potency is 1.58 µM (active).

Q: With `CCN(C(=O)C1CCCN(c2nc(-c3ccc(OC)cc3)no2)C1)c1ccc(OC)cc1` (configuration not stated) as the molecule, how does the Potency read?
A: Its Potency is “inactive”.

Q: For `CCOC(=O)C1(O)CC(C)=NN1C(=O)c1cccc(Br)c1` (configuration not stated), which Potency is on record?
A: Its Potency is “inactive”.

Q: For `CC1CCC(NC(=O)CN(C)S(=O)(=O)c2ccc3c(c2)c(=O)n(C)c(=O)n3C)CC1` (configuration not stated), which Potency is on record?
A: The Potency was “inactive”.

Q: Which Potency does the source give for `Cc1[nH]n(-c2ccccc2)c(=O)c1/C=N/NC(=O)c1ccoc1C` here?
A: Its Potency is 1 µM (active).

Q: For `CC1COc2ccccc2N1C(=O)c1ccc(F)cc1` (configuration not stated), which Potency is on record?
A: The Potency was “inactive”.

Q: Which Potency does the source give for `O=C(CCc1nnc2ccc(NCc3ccccc3Cl)nn12)NCC1CCN(C2CCCC2)C1` (configuration not stated) here?
A: Its Potency is “inactive”.

Q: For `Cc1ccc(-n2nc3c(=O)n(C(C)C(=O)NCc4ccc5c(c4)OCO5)nc(C)c3c2C)cc1` (configuration not stated), which Potency is on record?
A: Its Potency is “inactive”.

Q: Which Potency does the source give for `Cc1ccc(C(C)C)cc1OCC(=O)Nc1ccccc1N1CCCC1` here?
A: Its Potency is “inactive”.

Q: With `O=C1NCC(=O)N(Cc2ccccc2)/C1=C/c1ccccc1` as the molecule, how does the Potency read?
A: The Potency was “inactive”.

Q: For `CC(=O)NCC(=O)N1CCCC(C(=O)c2ccc3c4c(cccc24)CC3)C1` (configuration not stated), which Potency is on record?
A: The Potency was “inactive”.

Q: Which Potency does the source give for `O=C(NCC1COc2ccccc2O1)C1(c2ccccc2)CCCC1` (configuration not stated) here?
A: Its Potency is “inactive”.

Q: With `Cc1cccc(NC(=O)c2cccc(C(=O)Nc3cccc(C)c3C)n2)c1C` as the molecule, how does the Potency read?
A: The Potency was “inactive”.

Q: Which Potency does the source give for `COC(=O)c1ccc2c(C(C)(C)O)c(C(C)(C)O)[nH]c2c1` here?
A: The Potency was “inactive”.

Q: For `CC(C)c1ccc(NC(=S)NC2CC3C=CC2C3)cc1` (configuration not stated), which Potency is on record?
A: The Potency was 11.2 µM (active).

Q: For `COc1ccc(CC(=O)Nc2nc(-c3ccc(F)c(F)c3)cs2)cc1OC`, which Potency is on record?
A: Its Potency is 15.8 µM (active).

Q: For `COc1cccc(CCNC(=O)c2cccc(NC(=O)C3=C(C)OCCS3)c2)c1`, which Potency is on record?
A: The Potency was “inactive”.

Q: With `Cc1ccc(S(=O)(=O)NNC(=O)/C=C/c2cccc(F)c2)cc1` as the molecule, how does the Potency read?
A: The Potency was “inactive”.

Q: For `CC(NC(=O)C(=O)NN=C1CCC(C(C)(C)C)CC1)c1ccccc1` (configuration not stated), which Potency is on record?
A: Its Potency is “inactive”.

Q: With `COc1cc(C(=O)NCc2ccncc2)cc(Br)c1OCc1ccccc1` as the molecule, how does the Potency read?
A: The Potency was “inactive”.

Q: For `O=C(NC(=S)Nc1ccc(Cl)cc1Cl)C1CC1`, which Potency is on record?
A: Its Potency is 5.62 µM (active).

Q: For `CNc1nc(-c2ccccc2OC)nc2ccccc12`, which Potency is on record?
A: The Potency was “inactive”.

Q: Which Potency does the source give for `COc1ccc(-c2cc(C(=O)N3CCN(Cc4ccc5c(c4)OCO5)CC3)on2)cc1OC` here?
A: The Potency was “inactive”.

Q: For `CN(c1cccc(NC(=O)c2ccc(CN3CCc4ccccc4C3)cc2)c1)S(C)(=O)=O`, which Potency is on record?
A: Its Potency is “inactive”.

Q: With `Cc1nn(CCCC(=O)NCc2ccccc2Cl)c(=O)c2nccn12` as the molecule, how does the Potency read?
A: The Potency was “inactive”.

Q: With `O=C(CC1C(=O)NCCN1C(=O)c1ccc([N+](=O)[O-])cc1)Nc1cccc(Cl)c1` (configuration not stated) as the molecule, how does the Potency read?
A: Its Potency is “inactive”.

Q: For `CSC(=S)N/N=C/c1c[nH]c2ccccc12`, which Potency is on record?
A: The Potency was 0.891 µM (active).

Q: For `Cc1cc(N2C(=O)C(O)=C(C(=O)c3ccc(C)o3)C2c2ccc(OCc3ccccc3)cc2)no1` (configuration not stated), which Potency is on record?
A: The Potency was “inactive”.

Q: With `O=C(NC(=S)Nc1ccc(NC(=O)c2cccs2)cc1)c1ccc([N+](=O)[O-])cc1` as the molecule, how does the Potency read?
A: Its Potency is “inactive”.

Q: Which Potency does the source give for `CCc1cccc(CC)c1NC(=S)Nc1ccc2cn[nH]c2c1` here?
A: The Potency was “inactive”.

Q: With `O=C(NCCc1ccccc1)c1ccc2c(c1)N(Cc1ccccc1)CCS2` as the molecule, how does the Potency read?
A: The Potency was “inactive”.

Q: Which Potency does the source give for `OC(CNCCc1ccc(Cl)cc1Cl)COc1ccccc1` (configuration not stated) here?
A: The Potency was “inactive”.

Q: With `COc1cc(CN2CCC(n3nccc3NC(=O)CCCc3ccccc3)CC2)ccc1O` as the molecule, how does the Potency read?
A: Its Potency is “inactive”.

Q: With `COc1ccc(Nc2ncnc3ccc(OC)cc23)cc1` as the molecule, how does the Potency read?
A: The Potency was “inactive”.

Q: For `COc1ccc(CNC(=O)c2ccc(Br)s2)cc1OC`, which Potency is on record?
A: Its Potency is “inactive”.

Q: With `CC(=O)c1ccc(N2Cc3ccccc3C2)cc1` as the molecule, how does the Potency read?
A: The Potency was “inactive”.

Q: With `CCn1c(/C=N/NC(=O)c2ccc(OC)cc2)nc2ccccc21` as the molecule, how does the Potency read?
A: The Potency was “inactive”.

Q: For `S=C(NCCc1ccccc1)Nc1ccccc1`, which Potency is on record?
A: Its Potency is 17.8 µM (active).

Q: Which Potency does the source give for `O=C(Cc1ccccc1)N1N=C(c2ccncc2)CC1(O)C(F)(F)F` (configuration not stated) here?
A: The Potency was “inactive”.

Q: With `COc1ccc(CN2CC(C(=O)NCCc3ccc(Cl)cc3)CC2=O)cc1` (configuration not stated) as the molecule, how does the Potency read?
A: Its Potency is “inactive”.

Q: For `COC(=O)Cc1ccc(NC(=S)NCc2ccccc2)cc1`, which Potency is on record?
A: The Potency was 31.6 µM (active).

Q: For `Cc1noc(C)c1-c1ccc2ncnc(NCc3ccc4[nH]ccc4c3)c2c1`, which Potency is on record?
A: The Potency was “inactive”.
